Assay results: PubChem BioAssay (EPA / NIEHS)
Records with an inconclusive call do not appear. Activity calls are given as the source filed them. Rule for the calls: active = hit-call score of the fitted dose curve at least 0.9, where 1 is the maximum; inconclusive = response in the unintended direction; inactive = score below 0.9.

Assay: Tanguay_ZF_120hpf_JAW_legacy: (Legacy) Oregon State University Tanguay Lab 120 Hour Post-fertilization zebrafish Assay for Jaw Malformation (AID 2283638);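 for AC50: active means more embryos with jaw malformation than DMSO controls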
Description: Tanguay_ZF_120hpf_legacy is a whole embryo, multiplexed endpoint assay using zebrafish larvae exposed for 120 hours post fertilization on a 96-well plate.Tanguay_ZF_120hpf_JAW_legacy is one of one assay component(s) measured or calculated from the Tanguay_ZF_120hpf_legacy assay. It is designed to make measurements of zebrafish development as detected with brightfield microscopy of developing zebrafish embryos.Data from the assay component Tanguay_ZF_120hpf_JAW_legacy was analyzed into 1 assay endpoints. This assay endpoint, Tanguay_ZF_120hpf_JAW_legacy, was analyzed in the positive analysis fitting direction relative to DMSO as the negative control and baseline of activity. Using a type of morphology reporter, gain-of-signal activity can be used to understand changes in developmentals as they relate to the whole embryo. To generalize the intended target to other relatable targets, this assay endpoint is annotated to the zebrafish development intended target family, where the subfamily is embryonic jaw development.
Zebrafish husbandry: Tropical 5D wild-type adult zebrafish were housed in at an approximate density of 1000 per 100 gallon tank at the Sinnhuber Aquatic Research Laboratory, Oregon State University, Corvallis, OR. Each tank was kept at standard laboratory conditions of 28C on a 14-h light/10-h dark photoperiod in fish water consisting of reverse osmosis water supplemented with a commercially available salt (Instant Ocean). Spawning funnels were placed into the tanks the night prior, and embryos were collected and staged. To increase bioavailability, the chorion was enzymatically removed using pronase (63.6mg/ml, >/= 3.5U/mg, Sigma-Aldrich: P5147) at 4 hours post fertilization (hpf) using a custom automated dechorionator.Chemical exposures: Six hpf dechorionated embryos were placed 1 embryo per well in a 96-well plate prefilled with 90 ul of EM using automated embryo placement systems (AEPS). Ten microliters of each row of dilution plate 2 was added to 2 exposure plates. The final DMSO concentration used was 0.64% (vol/vol). Thirty-two embryos were also exposed to 5uM trimethyltin chloride (positive control). Plates were sealed to prevent evaporation and foil covered to reduce light exposure and kept in a 28C incubator. Embryos were statically exposed until 120 hpf. At 24 hpf, embryos were assessed for photomotor response using a custom photomotor response analysis tool (PRAT) and for developmental toxicity endpoints (MO24: mortality at 24 hpf, DP: developmental progression, SM: spontaneous movement, and NC: notochord distortion). At 120 hpf, locomotor activity was measured using Viewpoint Zebralab and assessed for 18 endpoints. Zebrafish acquisition and analysis program (ZAAP), a custom program designed to inventory, acquire, and manage zebrafish data, was used to collect developmental endpoints as either present or absent (i.e., binary responses were recorded). If mortality occurred for an embryo (at either 24 or 120 hpf), the non-mortality endpoints were not measured.
For `CCCCC(CC)C(=O)OCCOCCOCCOC(=O)C(CC)CCCC` (stereo not given), the outcome was “inactive”.
With `C[C@@H](Oc1ccc(CNC(=O)c2cccnc2Oc2ccc3c(c2)OCO3)c(F)c1)C(=O)O` the outcome was “inactive”.
For `C[C@]12C=CC(=O)C=C1CC[C@H]1[C@@H]3C[C@@H](O)[C@](O)(C(=O)CO)[C@@]3(C)C[C@H](O)[C@@]12F`, the outcome was “inactive”.
For `CCc1ccc(O)c(C(C)(C)C)c1`, the outcome was “inactive”.
For `CCCCCCOC(=O)CC(CC(=O)OCCCCCC)(OC(=O)CCC)C(=O)OCCCCCC`, the outcome was “inactive”.
For `OC(Cn1cncn1)(Cn1cncn1)c1ccc(F)cc1F`, the outcome was “inactive”.
In the case of `CCCOc1ccc(S(=O)(=O)N2CCN(CC)CC2)cc1-c1nc2c(CC)n(Cc3ccccn3)nc2c(=O)[nH]1`, the outcome is reported as “inactive”.
In the case of `CCCCCCCC1CCC(=O)O1` (stereo not given), the AC50 is reported as 40.3 µM (active).
In the case of `CCCC(CCC)C(=O)O`, the outcome is reported as “inactive”.
For `Nc1ccn([C@@H]2O[C@H](CO)[C@@H](O)[C@@H]2O)c(=O)n1`, the outcome was “inactive”.
In the case of `Cn1cc[nH]c1=S`, the outcome is reported as “inactive”.
With `c1ccc2cc3ccccc3cc2c1` the outcome was “inactive”.
In the case of `O=C(O)c1cccc(C[C@@H]2COc3ccc(OCc4nc5cc(F)ccc5s4)cc3[C@@H]2O)c1`, the AC50 is reported as 9.13 µM (active).
In the case of `C=CN1CCCC1=O`, the outcome is reported as “inactive”.
In the case of `CCOC(N)=O`, the outcome is reported as “inactive”.
With `CCCCCOC(C)=O` the outcome was “inactive”.
For `CCCc1ccccc1`, the outcome was “inactive”.
With `CCOc1ccc2[nH]cc(C(=O)NCc3ccccc3)c(=O)c2n1` the outcome was “inactive”.
For `CNC(C)=O`, the outcome was “inactive”.
With `COCc1nnc(-c2ccc[n+]([O-])c2)n1-c1c(Cl)c(Cl)cc2[nH]c(=O)c(=O)[nH]c12` the outcome was “inactive”.
With `OCCOCCOCCO` the outcome was “inactive”.
With `COS(C)(=O)=O` the outcome was “inactive”.
In the case of `CC(C)CC(C)O` (stereo not given), the outcome is reported as “inactive”.
With `CCc1cccc(CC)c1N` the outcome was “inactive”.
In the case of `Cc1nccn1-c1ccc(Sc2cccc(C3(C(N)=O)CCOCC3)c2)cc1`, the outcome is reported as “inactive”.
With `Cc1nc(-c2ccccn2)ncc1C(=O)Nn1cc(C)c2cc(F)ccc21` the outcome was “inactive”.
With `COc1cc(C(C)C)c2c(c1)S(=O)(=O)N(COc1cc(=O)n3cccc(OCCN4CCCCC4)c3n1)C2=O` the outcome was “inactive”.
With `OC(CCl)CCl` the outcome was “inactive”.
In the case of `c1ccc2ncccc2c1`, the outcome is reported as “inactive”.
For `Cc1ncc([C@@H](CCCCCCc2ccc3c(n2)NCCC3)CC(=O)O)cn1`, the outcome was “inactive”.
For `NNC(=O)c1ccncc1`, the outcome was “inactive”.
With `COc1cc2c(c(OC)c1OC)-c1ccc(OC)c(=O)cc1[C@@H](NC(C)=O)CC2` the outcome was “inactive”.
For `CCCCN1C(=O)[C@@H]([C@H](O)C2CCCCC2)NC(=O)C12CCN(Cc1ccc(Oc3ccc(C(=O)O)cc3)cc1)CC2`, the outcome was “inactive”.
For `CCCCCCCCCC`, the outcome was “inactive”.
With `CC(C)C(=O)Nc1ccc([N+](=O)[O-])c(C(F)(F)F)c1` the outcome was “inactive”.
In the case of `Cn1c(=O)c2[nH]cnc2n(C)c1=O`, the outcome is reported as “inactive”.
For `CC(C)CCCCCCOC(=O)C1CCCCC1C(=O)OCCCCCCC(C)C` (stereo not given), the outcome was “inactive”.
In the case of `NC(=O)N(O)[C@@H]1COc2cc(OCc3ccccc3)ccc21`, the outcome is reported as “inactive”.
With `CCCCCCCCCCCCCCCCOS(=O)(=O)O` the outcome was “inactive”.
In the case of `Cc1ccc(S(=O)(=O)NC(=O)NN2CCCCCC2)cc1`, the outcome is reported as “inactive”.
